# Results reported in PubChem BioAssay AID504465 (National Center for Advancing Translational Sciences (NCATS), 2011).
# Hit rate of the full screen: of about 2,100 compounds, about 210 (10%) were called active. Another 53% or so got no clear call; they are omitted. This is one part of the list. Values without a mark were called inactive. The call rests on the fitted dose curve; in most records, active means well fitted inhibition curve with a large enough effect; inconclusive means small, poorly fitted or top-dose-only effect, or effect the other way; inactive means no such curve, though single readings can be large or run the other way.
# Experiment: IN Cell qHTS Assay for Inhibitors of the mTORC1 Signaling Pathway in MEF (Tsc2-/-, p53-/-) Cells: Sytravon; further: nearly all actives have a fitted effect of over 60% in size
# Settings: phospho-rpS6 immunofluorescence, 24 h; series mostly up to 38.3 µM; activity, negative = inhibition: at the top concentration
# Procedure, shortened: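 Immunofluorescence of rpS6 phosphorylation (Ser235/236) in mouse embryonic fibroblasts lacking Tsc2 and p53, after 24 h compound exposure; Hoechst-normalized signal imaged, each well scored as % active cells relative to rapamycin (7.5 nM) and DMSO controls.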
# Potency means the concentration at half of the fitted maximal effect.
Compound,"activity, negative = inhibition",Potency
Cc1cccc(C2C=C(c3ccc(C)c(C)c3)Nc3nnnn32)c1 (stereo not given),0%,
CCc1ccc2oc(C(=O)N(Cc3cccc(Cl)c3)Cc3ccco3)c(C)c2c1,1.43%,
CCC1CCCCN1C(=O)CSc1n[nH]c(-c2ccccc2)n1 (stereo not given),17.6%,
CCCN1C(=O)C(Cc2nc3ccccc3c(=O)n2CC)c2cc(Br)ccc21 (stereo not given),-26%,
Cc1ccccc1CS(=O)(=O)c1ncc(Cl)c(C(=O)Nc2nnc(C(C)C)s2)n1,,13.1 µM (active)
O=C(Cn1cc(SCc2ccc(F)cc2)c2ccccc21)N1CCCCCC1,-24.4%,
CCCCN1C(=O)C(O)(CC(=O)c2ccc(CC)cc2)c2cc(Br)ccc21 (stereo not given),,18.5 µM (active)
O=c1c2ccccc2n(Cc2cccc(F)c2)c(=O)n1Cc1ccccc1Cl,-28.4%,
COc1cc(-c2nc(-c3ccccc3)c(-c3ccc(Br)cc3)[nH]2)cc(OC)c1O,-20.2%,
COc1ccc(OC)c(NC2=C(c3ccccc3)C(=O)c3ccccc32)c1,-54.5%,
O=C(NCC1CCN(Cc2cccc(F)c2)CC1)c1cc2ccc3cccnc3c2[nH]1,-23.5%,
CCOC(=O)c1nc(Nc2ccc(C(=O)OC(C)C)cc2)c2ccccc2n1,18.7%,
CCc1ccc(C(=O)c2cnc3ccc(F)cc3c2S(=O)(=O)c2ccccc2)cc1,,4.65 µM (active)
CCOC(=O)c1c(C)oc2ncnc(Nc3cc(Cl)ccc3OC)c12,-1.76%,
COc1ccccc1Nc1c2c(nc3ccc(NC(=O)c4ccc(N(C)C)cc4)cc13)CCCC2,,2.07 µM (active)
COc1ccccc1CNC(=O)CCc1c(C)c2ccc(OC)c(C)c2oc1=O,,1.47 µM (active)
COc1ccc(-c2nc(SCC(=O)Nc3c(C)cc(C)cc3C)n[nH]2)cc1,-15.3%,
NC(=O)CSc1nc2ccc(NC(=O)COc3ccccc3Cl)cc2s1,-53.5%,
COc1ccc(-n2nnnc2C2CCN(S(=O)(=O)c3cc(Cl)ccc3OC)CC2)cc1,-13.3%,
COc1cc(Cl)c(C)cc1Nc1c2c(nc3ccccc13)CCC2,-95.5%,
COc1ccc(-c2cc(C(F)(F)F)nc(S(C)(=O)=O)n2)cc1,,11.7 µM (active)
CCc1ccc(NC(=O)c2ccc(F)c(S(=O)(=O)NC3CCCCCC3)c2)cc1,6.25%,
CC1=Nc2cc(C(=O)NC3CCCC3)ccc2Sc2ccc(C)cc21,-15%,
CC1=C(C(=O)OCC2CCCCC2)C(c2ccc(Cl)cc2)CC(=O)N1 (stereo not given),14.2%,

Compound,"activity, negative = inhibition",Potency
COc1ccc(C)cc1NC(=O)c1cc(S(=O)(=O)NC2CCCCCC2)ccc1F,6.25%,
COc1ccccc1NC(=O)C1=C(C)Nc2nc(SCc3ccccc3)nn2C1c1cccs1 (stereo not given),-16.2%,
CCCCN(C)CCNC(=O)Cn1ncc2c3ccccc3n(CCC)c2c1=O,-26.3%,
CCCC1=Nc2cc(C(=O)NCCc3ccccc3)ccc2Sc2ccc(C)cc21,28.9%,
COc1ccc(N2CCN(CC(O)COc3ccc(C)c(C)c3)CC2)cc1 (stereo not given),0%,
COc1ccccc1CN1COc2ccc3c(oc(=O)c4ccccc43)c2C1,-13.4%,
Cc1ccc2occ(CC(=O)Nc3ccc(Cl)c(C(F)(F)F)c3)c2c1,,13.1 µM (active)
CCCc1nn2c(=O)cc(COC(=O)c3cccc(NC(=O)c4ccc(OCC)cc4)c3)nc2s1,0%,
COc1ccc(N2C(=O)CCSC23C(=O)N(Cc2ccc(F)cc2)c2ccccc23)cc1Cl (stereo not given),-17.3%,
CN(C)C1(CNC(=O)COc2ccc(C(C)(C)C)cc2)CCCCC1,-7.34%,
C#CCOc1c(Br)cc(C2C(C(=O)OC)=C(C)NC3=C2C(=O)c2ccccc23)cc1OCC (stereo not given),15.3%,
O=C(Cn1cc(SCc2ccc(Cl)cc2)c2ccccc21)N1CCCC1,-8.71%,
COCc1oc2ccc(NS(=O)(=O)c3ccc(C)cc3)cc2c1C(=O)OC,-1.83%,
Oc1cccc(Nc2nc(-c3ccccc3)nc3ccccc23)c1,14.6%,
Cc1nn(C)c2c1c(-c1ccccc1)cc(=O)n2Cc1ccccc1C#N,0.892%,
CCS(=O)(=O)c1ncc(Cl)c(C(=O)Nc2c(C(=O)Nc3cccc(C)c3)oc3ccccc23)n1,-11.7%,
CCOc1ccc(Nc2nc(Nc3ccc(OCC)cc3)nc(N3CCOCC3)n2)cc1,,0.826 µM (active)
Cc1ccc(-c2cc(C(=O)N3CCN(c4ccccc4)CC3)c3ccccc3n2)cc1C,-15.7%,
Cc1cc(C)c(NC(=O)c2cc(S(=O)(=O)NCCC3=CCCCC3)ccc2F)c(C)c1,6.25%,
COc1ccccc1NC(=O)c1c(NCc2ccc(C)o2)sc2c1CCC(C)C2 (stereo not given),0%,
O=C(CCCn1ccc2cc(S(=O)(=O)N3CCCC3)ccc21)NCc1ccc(Cl)cc1,-28.7%,
N=c1n(CCN2CCCCC2)c2ccccc2n1CC(O)COc1ccc(Cl)cc1Cl (stereo not given),,2.61 µM (active)
Cc1ccc(-c2nn3c(=O)cc(CN4CCN(C(=O)Nc5cc(Cl)ccc5C)CC4)nc3s2)cc1,-27.1%,
CC(C)c1nn2c(=O)cc(COC(=O)c3ccc(NC(=O)c4cccs4)cc3)nc2s1,0%,

Compound,"activity, negative = inhibition",Potency
CCCCNC(=O)c1ccc2c(c1)N=C(CC)c1ccccc1S2,29.1%,
CCOc1ccc(CNC(=O)CCCc2cn(C)c3ccccc23)cc1OC,6.25%,
Cc1cccc(NC(=O)CSc2nc3ccccc3c3nc(CCn4cncc4C)nn23)c1,-11.5%,
COc1ccc2ncc3c(-c4ccc(C)c(C)c4)nn(CC(=O)Nc4ccccc4)c3c2c1,-1.93%,
CCc1ccc(NS(=O)(=O)c2ccc3[nH]c4c(c3c2)CCCCCC4)cc1,-5.72%,
CC(C)CCN(C(=O)Nc1ccc(Cl)c(Cl)c1)C1CCN(C(C)C)CC1,6.25%,
Cc1ccc(CNc2nc3c(c(=O)n(C)c(=O)n3C)n2Cc2ccc(Cl)cc2)cc1,-29.3%,
Oc1ccccc1-c1nc(-c2cccs2)c(-c2cccs2)[nH]1,-1.5%,
CC(=O)c1cccc(NC(c2ccc(F)cc2)c2nnc(-c3ccccc3)o2)c1 (stereo not given),0%,
COc1cccc(OCc2nc3ccccc3n2CCOc2ccc(C)cc2)c1,-0.601%,
Cc1ccccc1S(=O)Cc1ccc(C(=O)N2CCN(c3cccc(C)c3C)CC2)o1 (stereo not given),,3.69 µM (active)
CCCCCn1c(=N)n(CC(O)COc2cccc(C)c2)c2ccccc21 (stereo not given),,2.61 µM (active)
O=S(=O)(c1ccc(-c2csc(=Nc3ccc(OC(F)(F)Cl)cc3)n2CCCO)cc1)N1CCCC1,,1.85 µM (active)
O=C(CCS(=O)(=O)c1nc(-c2cccs2)cc(C(F)(F)F)n1)Nc1cc(Br)ccc1O,,7.36 µM (active)
CCN(CC)c1cc(C)c2cc(NC(=O)c3ccccc3Cl)ccc2n1,-4.11%,
COc1ccc(C)cc1NC(=O)C(NS(=O)(=O)c1cccs1)c1ccccc1 (stereo not given),-19.2%,
CCOC(=O)N1CCc2c(sc3c2C(=O)NC(c2ccc(C(=O)OC)cc2)N3)C1 (stereo not given),-10.6%,
COc1ccccc1Nc1nn2c(=O)c3ccc(C(=O)NCCc4ccccc4)cc3nc2s1,-11.5%,
CCCN(CCC)CCCNC(=O)C1CCN(c2nc3ccc(CC)cc3s2)CC1,,6.56 µM (active)
CCCCC(=O)Nc1nnc(S(=O)(=O)N2CCCCCC2)s1,-15.2%,
CCOC(=O)Cn1c(=O)c2c(nc(N3CCOCC3)n2Cc2ccccc2)n(C)c1=O,,8.26 µM (active)
COc1ccc(C(=O)Nc2cccc(-c3cn4ccsc4n3)c2)cc1OC,-19.6%,
Cc1cccc(-c2nc3cc(NC(=O)Cc4ccc(Cl)cc4)ccc3o2)c1,-15.8%,
COc1ccc(C(=O)Nc2ccc3oc(-c4ccc5ccccc5c4)nc3c2)cc1Br,,13.1 µM (active)

Compound,"activity, negative = inhibition",Potency
Cc1cccc(OCc2ccc(-c3nc(C#N)c(NCCN(C)C)o3)o2)c1,,5.85 µM (active)
Cc1ccc(CN2CCCn3nc(C(=O)NCc4ccccc4Cl)cc3C2=O)cc1,-6.67%,
O=C(NCCc1csc(-c2cccnc2)n1)c1cccc(C(F)(F)F)c1,-29.2%,
COc1ccc(-c2ccc(CNc3ccc4[nH]c(=O)[nH]c4c3)o2)cc1Cl,-54.9%,
COc1ccc(Nc2cc(C(=O)NCCCN(C)Cc3ccccc3)c3ccccc3n2)cc1OC,0%,
Cc1nc(-c2ccc(F)cc2)sc1CCNC(=O)C(=O)Nc1ccc2c(c1)OCCO2,0.21%,
COc1ccccc1CNC(=O)C(=O)NCC(c1cccnc1)N1CCN(c2ccc(F)cc2)CC1 (stereo not given),-26.1%,
O=C(NCCc1ccccc1Cl)c1sc2ncccc2c1-n1cccc1,1.3%,
Cc1ccc(CNC(=O)CCCCCn2c(=O)c3sccc3n(CC(=O)Nc3ccc(C)c(F)c3)c2=O)cc1,-29.7%,
COc1ccc(Cn2c(C(=O)O)c(CNCCc3ccco3)c3ccc(OC)cc32)cc1,-26.7%,
O=C(NCc1ccccc1Cl)c1cnc(N2CCCCC2)c2ccccc12,-24.1%,
COc1ccc(-c2nc3cc(C(C)C)ccc3o2)cc1NC(=O)c1ccccc1[N+](=O)[O-],-22.3%,
CCc1ccc(C(=O)CC2(O)C(=O)N(Cc3ccc(C)cc3)c3ccccc32)cc1 (stereo not given),-88.7%,
CN(C)c1ccc(NC(=O)Cn2cc(S(=O)(=O)Cc3ccccc3Cl)c3ccccc32)cc1,,10.4 µM (active)
Cc1ccc(NC(=O)Cc2coc3ccc(C(C)C)cc23)cc1Cl,-9.6%,
CCc1ccc(Sc2cc(C(=O)NCCCN3CCC(C)CC3)c3ccccc3n2)cc1,6.25%,
Clc1cccc(CSc2ccc(-c3cccs3)nn2)c1,-10%,
Cc1cc(C)cc(NS(=O)(=O)c2ccc(-c3cc(C)no3)s2)c1,1.3%,
COc1ccc(N2CCN(C(=O)C(C)n3nc(C)c4sc5ccccc5c4c3=O)CC2)cc1 (stereo not given),,1.85 µM (active)
CCn1c2c(c(=O)n3ncc(C(=O)N4CCN(c5ccc(Cl)cc5)CC4)c13)CN(Cc1ccc(OC)cc1)CC2,-6.81%,
COc1ccc(-c2cc(NCc3ccc(C)cc3)n3cnnc3n2)cc1,-18.2%,
CCCC(=O)Nc1nnc(SCc2cc(=O)c3ccc(C)cc3[nH]2)s1,,3.69 µM (active)
COc1ccc(-c2n[nH]c3c2C(c2ccc(O)cc2)N(c2ccc(Br)cc2)C3=O)cc1 (stereo not given),,11.7 µM (active)
